In all, about 33,000 sequences were measured (“E-score (-0.5 to 0.5)”: median about -0.012, highest 2% from about 0.29 on). For the sample, the highest values were picked, then their nearest neighbours and some sequences at random.
Each sequence was assayed against T1, Ybr033w (UniProt P38073) (assay: PBM E-score (8-mer binding enrichment) (E-score (-0.5 to 0.5)); higher = stronger / more preferred TF binding). Details: protein concentration: 200 nM; construct: GST-full length.
T1 sequence: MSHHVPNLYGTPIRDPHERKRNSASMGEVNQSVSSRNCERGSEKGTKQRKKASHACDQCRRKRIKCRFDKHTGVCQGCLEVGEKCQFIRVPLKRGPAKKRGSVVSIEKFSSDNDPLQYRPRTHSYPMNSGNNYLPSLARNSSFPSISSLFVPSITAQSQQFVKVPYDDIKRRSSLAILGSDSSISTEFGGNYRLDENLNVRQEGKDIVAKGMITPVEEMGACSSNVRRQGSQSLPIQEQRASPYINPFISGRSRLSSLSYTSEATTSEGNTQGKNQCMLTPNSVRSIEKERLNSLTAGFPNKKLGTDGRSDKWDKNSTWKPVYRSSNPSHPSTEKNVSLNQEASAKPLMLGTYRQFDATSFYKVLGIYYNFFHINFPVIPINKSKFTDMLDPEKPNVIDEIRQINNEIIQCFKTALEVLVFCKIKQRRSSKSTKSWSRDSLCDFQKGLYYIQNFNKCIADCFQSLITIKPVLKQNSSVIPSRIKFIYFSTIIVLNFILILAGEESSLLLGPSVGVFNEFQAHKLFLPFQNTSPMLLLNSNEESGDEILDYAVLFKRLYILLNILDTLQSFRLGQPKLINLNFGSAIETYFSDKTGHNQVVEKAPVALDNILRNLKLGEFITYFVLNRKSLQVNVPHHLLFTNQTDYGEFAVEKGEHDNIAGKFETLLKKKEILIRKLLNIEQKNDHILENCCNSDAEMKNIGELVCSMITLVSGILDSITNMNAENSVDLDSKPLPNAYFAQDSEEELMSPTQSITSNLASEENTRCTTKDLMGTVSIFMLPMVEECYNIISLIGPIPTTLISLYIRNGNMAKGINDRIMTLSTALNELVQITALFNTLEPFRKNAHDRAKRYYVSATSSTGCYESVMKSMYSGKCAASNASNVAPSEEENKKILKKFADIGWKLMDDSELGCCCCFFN
Protocol: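 Universal 'all 10-mer' protein binding microarrays (Agilent AMADID 015681) probed with GST-tagged S. cerevisiae TFs (full-length or DBD) made by in vitro transcription/translation (PURExpress), about 100-200 nM. Bound TF was detected with fluorescent anti-GST. Each ungapped 8-mer (which stands for itself and its reverse complement) is scored by the PBM enrichment score (E-score), a modified Wilcoxon-Mann-Whitney statistic from -0.5 to +0.5, computed with the Universal PBM Analysis Suite. Scale: above 0.35 generally sequence-specific binding.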

Sequence | PBM E-score
CCCACCTC | -0.244
AATGCATA | 0.126
AGGTCTTG | -0.128
ATTGAATC | 0.0535
ATCGTTTA | 0.307
CATAGTTC | -0.0864
CGAGGTAA | -0.0143
GCGAGACA | -0.0827
GAAGACTC | -0.0221
CAATTTAA | 0.27
CGTTCTTC | 0.0897
GGGAATCA | 0.0407
ATGGGAAA | 0.0136
GATCAATA | 0.329
AAAGTTAC | 0.224
ATAACTGC | 0.193
AAAGATAC | 0.12
GAGCGCAA | -0.0711
AGTATTTA | 0.301
CAATACTA | 0.143
GGAGCGCC | -0.27
AATCCGCA | 0.119
CGATTAAC | 0.103
CAAATATC | 0.269

Sequence | PBM E-score
AGGGATAT | 0.0785
ATTTATTC | 0.361
ATTAAGTA | 0.365
CCGACACG | -0.213
GAAGATGC | -0.106
AGGAAATA | 0.298
ATGGTCTC | -0.0831
GCCGTTTA | 0.0411
CGGAGAAG | -0.166
ATATCTTA | 0.281
ATAGTGGA | 0.0933
GCATCGAC | -0.0951
AGTCGACT | 0.204
AGGTGAGC | -0.172
CAACTATG | 0.102
AGATTAAA | 0.295
GGGTGAAA | 0.0993
AGCCAATA | -0.0344
AAGGAAAA | 0.398
GAATCGCC | -0.138
ATCTACCC | 0.0482
CGTTCTGC | 0.0161
CTTTAGTA | 0.0159
CCAAGCTC | -0.0526

Sequence | PBM E-score
CACACTAG | 0.0753
ATATATTA | 0.306
GTTCGAAC | 0.209
CTTTAGGC | -0.0153
GTCGCATA | 0.214
CCTTTCTC | -0.11
CTTTATTA | 0.191
GAAAATAC | 0.252
GCCGGAAA | 0.302
TCAAGAGA | 0.0989
GAAAACCC | -0.0428
AAAAAAAA | 0.353
GAGTTTTA | 0.146
ACGATTTA | 0.36
AAGTGAAT | 0.239
AATAAAGA | 0.267
GGATAAAA | 0.397
GTTGTAGA | 0.00414
ACCTTGAA | 0.102
AATAGTAT | 0.293
AAGAGGGG | -0.226
AAGATAAT | 0.307
GATGATCA | 0.0749
CACGGTTC | -0.265

Sequence | PBM E-score
GACAGATA | 0.0702
AACCCCGA | -0.0425
ATAAACAA | 0.326
CCGGAAAA | 0.44
ACAGGTGA | 0.0969
GTTTGATA | 0.177
CCCTTTCA | -0.19
TAAGTGAA | 0.293
GGAAAACC | -0.11
AGGATTAC | 0.106
CCTGTAGC | -0.353
GAACGGAA | 0.0333
ATTATTCG | 0.328
CAGTTGAA | 0.00266
ATTAAGCA | -0.0125
ACTAACGG | -0.0153
CAATGAAC | 0.00305
GGATCAAC | 0.369
ACCTGCGG | -0.146
CGATATTA | 0.336
ACGATACA | 0.0132
ATTTGGCC | -0.0178

Reference: the supplement of paper PMC3334620
